Test [1] can be described thus: Cell Viability - SK-N-SH (AID 435; calls by dose curve;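 note: potency is the fitted concentration of half-maximal effect; compound exposure lasted 40 h at 37 °C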). Conditions: SK-N-SH neuroblastoma cell viability qHTS. Summed up: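 SK-N-SH human neuroblastoma cells (1500/well) were exposed to compounds in complete medium for 40 h at 37 °C, and intracellular ATP was then measured by CellTiter-Glo luminescence. AC50 was taken from Hill fits, normalized to DMSO and 100 uM tamoxifen.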
Background: In qHTS, concentration-response curves come from the screen itself.

The nature of test [2]: Cell Viability - Renal Proximal Tubule (AID 545). Note: nearly all actives have a fitted effect of over 40% in size. Conditions: renal proximal tubule cells viability; series mostly up to 91.7 µM. The method in brief: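 Primary rat renal proximal tubule cells (1000/well) were treated with compounds for 40 hr at 37 °C in complete medium. Intracellular ATP was measured by CellTiter-Glo luminescence, and AC50 values came from Hill-equation fits of concentration-response data.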

Test [3] is described as follows: Cellular Toxicity (caspase-3) Jurkat (AID 655).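 Note: cells exposed to compound for 16 h at 37 °C before reading.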 As to conditions: Jurkat caspase-3 activation, luminescence; caspase-3 activation: at 92.2 µM (top of the series), DMSO = 0%, tamoxifen = 100%. The method in brief:
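Jurkat cells (5000/well) in complete medium were treated with compounds for 16 hr at 37 °C, then Caspase-Glo 3/7 luminescence was read after 20 min at room temperature. Data normalized to DMSO (basal) and 100 uM tamoxifen (100%); AC50 from Hill fit.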

Test [4] is described as follows: Cellular Toxicity (caspase-3) SHSY5Y (AID 657). As to conditions: SH-SY5Y caspase-3 activation, DMSO zero, 10 µM staurosporine = 100%; series mostly up to 91.7 µM. The method in brief:
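SH-SY5Y human neuroblastoma cells (1500/well) were treated with compounds for 16 h at 37 °C, then Caspase-Glo 3/7 luminescence was read after 1 h at room temperature. Data normalized to DMSO and 10 uM staurosporine; AC50 from Hill fits.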

Test [5] is described as follows: Cellular Toxicity (caspase-3) BJ (AID 658). As to conditions: BJ fibroblasts, luminescence, normalized: DMSO 0%, staurosporine 100%; series mostly up to 91.7 µM. Summed up: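 Caspase-Glo 3/7 luminescence, read 1 hr after reagent at room temperature, in normal BJ fibroblasts exposed 16 hours at 37 °C. AC50 values from Hill-equation concentration-response, scaled between DMSO basal and 10 uM staurosporine as 100%.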

The nature of test [6]: Cellular Toxicity (caspase-3) N2a (AID 665).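 Note: compound exposure lasted 16 h at 37 °C before readout.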 As to conditions: N2a cells, luminescence, normalized: DMSO 0%, 10 µM staurosporine 100%; series mostly up to 92.2 µM. The method in brief:
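Caspase-3/7 activation measured as luminescence from Caspase-Glo reagent (1 h, room temperature) after 16 h compound exposure of mouse N2a cells. AC50 values from Hill-equation concentration-response, scaled between DMSO and 10 uM staurosporine.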

Test [7] can be described thus: Cellular Toxicity (caspase-3) Renal Proximal Tubule (AID 667).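 Note: cells exposed to compound for 16 hours at 37 °C before detection.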 As to conditions: renal proximal tubule cells; series mostly up to 91.7 µM. The method in brief: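 Primary rat proximal tubule cells, 1000/well, 5 h plating at 37 °C, then compound 16 h at 37 °C. Caspase-Glo 3/7 reagent, 1 h RT, luminescence. Normalized to DMSO (basal) and 10 uM staurosporine (100%); Hill-fit AC50.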

Test [8] has as its target Cytochrome P450 3A4 (Homo sapiens) (UniProt P08684). Kind of test: qHTS Assay for Inhibitors and Substrates of Cytochrome P450 3A4 (AID 884). Note: % is set by controls: 0 for no effect and ±100 for the full control effect; nearly all actives have a fitted effect of over 50% in size. Conditions: recombinant CYP3A4, Luciferin-PPXE luminescence; series mostly up to 57.1 µM. The method in brief: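 Luminescent readout of luciferin produced by CYP3A4 (20 nM) dealkylation of Luciferin-PPXE, 25 uM (its KM). NADPH-driven reaction ran 60 min at RT after 10 min compound preincubation; data scaled to 57 uM ketoconazole as 100% inhibition.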

Test [9] in a line: MultiTox-Fluor Cytotoxicity Assay - LYMP1-001 - Dead Cells (AID 946).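 Note: 0% = DMSO and 100% = tetraoctylammonium bromide.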 As to conditions: LYMP1-001 lymphoblastoid cells, dead-cell protease fluorescence; series mostly up to 92.2 µM. Summed up: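 AC50 from Hill fit of concentration-response; data normalized to DMSO (basal) and 15 uM tetraoctylammonium bromide (100%). LYMP1-001 lymphoblastoid cells, 2500/well, 16 hr compound at 37 C; dead-cell protease fluorescence, Ex/Em 485/520.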

The nature of test [10]: Cell Viability - LYMP1-002 - Assay at 16 hr (AID 948).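 Note: 0% = DMSO alone and full effect = 92 µM tetraoctylammonium bromide.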 Conditions: LYMP1-002 lymphoblastoid cell viability; series mostly up to 92.2 µM. The method in brief: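 Human lymphoblastoid cells (LYMP1-002), 2500/well, were preincubated 5 hr at 37 C, then exposed to compounds for 16 hr at 37 C in complete medium. Cellular ATP was read by CellTiter-Glo luminescence after 30 min at room temperature; AC50 from Hill fits.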

A short description of test [11]: MultiTox-Fluor Cytotoxicity Assay - LYMP1-003 - Dead Cells (AID 961).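 Note: 0% = DMSO and 100% = tetraoctylammonium bromide; nearly all actives have a fitted effect of over 70% in size.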 Conditions: LYMP1-003 lymphoblastoid cells, dead-cell protease fluorescence; series mostly up to 92.2 µM. The method in brief:
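Human lymphoblastoid LYMP1-003 cells (2500/well) were treated with compounds for 16 hr at 37 C in complete medium. Dead-cell protease release was read by bis-AAF-R110 fluorescence (Ex/Em 485/520). AC50 came from Hill fits, normalized to DMSO and 15 uM tetraoctylammonium bromide.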

Test [12] can be described thus: Cell Viability - LYMP1-003 - Assay at 24 hr (AID 963).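 Note: plate controls were DMSO only for no effect and tetraoctylammonium bromide positive control for full effect.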 As to conditions: LYMP1-003 lymphoblastoid cell viability; series mostly up to 92.2 µM. Summed up: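 Concentration-response qHTS: ATP loss measured by CellTiter-Glo luminescence after 24 h compound exposure at 37 C. Cells were LYMP1-003 human lymphoblastoid, 2500 per well. AC50 derived via standard Hill equation modeling.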

Test [13] can be described thus: Cell Viability - LYMP2-003 (AID 965).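 Note: cells exposed to compounds for 24 h before reading; nearly all actives have a fitted effect of over 50% in size.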 Note: potency is the fitted concentration of half-maximal effect. Conditions: LYMP2-003 lymphoblastoid cell viability; series mostly up to 92.2 µM. Summed up:
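Human lymphoblastoid cells (2500/well) were pre-incubated 5 hr at 37 C, then exposed to compounds over a concentration range for 24 hr at 37 C. Intracellular ATP was read by CellTiter-Glo luminescence; AC50 came from Hill-equation fits.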

The nature of test [14]: Cell Viability - LYMP2-015 (AID 971). Note: nearly all actives have a fitted effect of over 55% in size. Note: potency is the fitted concentration of half-maximal effect. Conditions: LYMP2-015 lymphoblastoid cell viability; series mostly up to 92.2 µM. The method in brief:
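Cytotoxicity readout: decrease in intracellular ATP (CellTiter-Glo luminescence) in 2500 LYMP2-015 lymphoblastoid cells/well after 24 h compound exposure at 37 C. Concentration-response data fitted with the standard Hill equation to give AC50.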

Test [15] can be described thus: Cell Viability - LYMP1-002 - Assay at 24 hr (AID 993). Note: % is set by controls: 0 for no effect and ±100 for the full control effect. As to conditions: LYMP1-002 lymphoblastoid cells viability; series mostly up to 92.2 µM. The method in brief:
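qHTS cytotoxicity at 24 h: CellTiter-Glo ATP luminescence in lymphoblastoid line LYMP1-002 incubated with compound at 37 °C. Concentration-response modeled with the Hill equation for AC50; tetraoctylammonium bromide served as positive control.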

Test [16] can be described thus: Cell Viability - LYMP1-002 - Assay at 40 hr (AID 994).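 Note: 0% = DMSO only and full inhibition = 92 µM tetraoctylammonium bromide; nearly all actives have a fitted effect of over 60% in size.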 Conditions: LYMP1-002 lymphoblastoid cell viability; series mostly up to 92.2 µM. The method in brief: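 Cytotoxicity was read as loss of cellular ATP (CellTiter-Glo luminescence) after 40 hr compound exposure at 37 C of 2500 LYMP1-002 lymphoblastoid cells per well. Concentration-response data were fitted with the standard Hill equation to give AC50.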

The target of test [17] is Peroxisome proliferator-activated receptor alpha (Homo sapiens) (UniProt Q07869). Kind of test: qHTS assay for small molecule agonists of the peroxisome proliferator-activated receptor alpha (PPARalpha) signaling pathway (AID 651778). Note: % of control where 0% means no effect. As to conditions: PathHunter PPARalpha complementation, chemiluminescence, 6 h; active compounds read high. The method in brief:
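Chemiluminescence from complemented enzyme reported PPARalpha activation in cells after 6 hr of compound treatment at 37 C. The detection reagent was incubated for 60 min at room temperature, and compounds were scored as agonists.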

Test [18] can be described thus: qHTS assay for cell viability of the p53RE-bla HCT-116 cell line (AID 743292). Note: % is set by controls: 0 for no effect and ±100 for the full control effect; nearly all actives have a fitted effect of over 55% in size. As to conditions: p53RE-bla HCT-116 viability, ATP luminescence, 16 h; series mostly up to 95 µM. Summed up: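 Intracellular ATP of p53RE-bla HCT-116 cells measured by luciferase luminescence following 16 h compound incubation at 37 C; DMSO-only wells served as vehicle controls.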
Test [19] has as its target Nuclear receptor subfamily 1 group I member 2 (Rattus norvegicus) (UniProt Q9R1A7). Kind of test: qHTS assay for small molecule activators of the rat pregnane X receptor (rPXR) signaling pathway (AID 651751; call rule not given here; note: 0% is about no effect). As to conditions: rPXR reporter cells, luciferase (One-Glo), 24 h.
Test [20] can be described thus: qHTS assay for cell viability of HEK293 cells (AID 743288). Note: % is set by controls: 0 for no effect and ±100 for the full control effect; nearly all actives have a fitted effect of over 50% in size. As to conditions: ATP luminescence (CellTiter-Glo), 18 h, active compounds read low. Summed up: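 After 18 h compound exposure at 37 C, parental HEK293 cells (2,000/well) are lysed with CellTiter-Glo and luminescence is read following 30 min at room temperature.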

Where “and” joins values, the source holds several entries; their conditions need not be identical. Equal values may be shown once. Values without a mark were called inactive. Inconclusive results are not listed. Calls of active or inactive are those of the source. Unless noted, calls come from the whole dose curve; as a rule, active = well fitted curve in the direction sought with a large enough effect; inconclusive = small, poorly fitted or top-dose-only effect, or another doubt; inactive = no such curve, though single readings can be large; an effect the other way counts as inactive or inconclusive. Bounds are passed on as bounds.

Experimental findings from PubChem BioAssay (NCATS) are described below.

Chain of Cytochrome P450 3A4 (Homo sapiens) (P08684 whole entry, looked up): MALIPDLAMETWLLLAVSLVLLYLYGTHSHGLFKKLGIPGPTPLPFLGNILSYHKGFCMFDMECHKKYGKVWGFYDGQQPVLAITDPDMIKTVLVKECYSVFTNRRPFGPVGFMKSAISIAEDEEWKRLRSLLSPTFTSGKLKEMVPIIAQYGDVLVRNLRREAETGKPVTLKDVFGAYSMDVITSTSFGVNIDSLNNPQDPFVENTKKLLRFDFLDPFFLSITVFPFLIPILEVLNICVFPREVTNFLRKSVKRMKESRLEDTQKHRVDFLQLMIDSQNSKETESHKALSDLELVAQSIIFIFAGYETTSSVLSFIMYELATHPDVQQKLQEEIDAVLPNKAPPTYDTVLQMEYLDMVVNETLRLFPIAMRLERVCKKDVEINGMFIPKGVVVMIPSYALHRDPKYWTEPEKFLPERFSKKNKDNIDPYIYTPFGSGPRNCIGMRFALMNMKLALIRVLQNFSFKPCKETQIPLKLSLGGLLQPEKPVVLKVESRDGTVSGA
Chain of Peroxisome proliferator-activated receptor alpha (Homo sapiens) (Q07869 whole entry, looked up): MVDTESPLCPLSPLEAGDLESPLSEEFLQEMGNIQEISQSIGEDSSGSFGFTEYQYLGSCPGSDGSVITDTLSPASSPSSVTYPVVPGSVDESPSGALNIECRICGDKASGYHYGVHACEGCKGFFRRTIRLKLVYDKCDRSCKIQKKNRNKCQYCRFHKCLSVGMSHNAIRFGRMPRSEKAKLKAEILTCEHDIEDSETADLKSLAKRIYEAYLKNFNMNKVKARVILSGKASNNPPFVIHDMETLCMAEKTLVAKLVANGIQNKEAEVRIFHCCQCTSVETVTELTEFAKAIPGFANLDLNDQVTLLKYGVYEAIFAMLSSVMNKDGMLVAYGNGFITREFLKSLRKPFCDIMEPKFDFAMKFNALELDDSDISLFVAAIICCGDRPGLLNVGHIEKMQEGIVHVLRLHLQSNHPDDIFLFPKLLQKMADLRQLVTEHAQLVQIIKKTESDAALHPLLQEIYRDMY
Chain of Nuclear receptor subfamily 1 group I member 2 (Rattus norvegicus) (Q9R1A7 whole entry, looked up): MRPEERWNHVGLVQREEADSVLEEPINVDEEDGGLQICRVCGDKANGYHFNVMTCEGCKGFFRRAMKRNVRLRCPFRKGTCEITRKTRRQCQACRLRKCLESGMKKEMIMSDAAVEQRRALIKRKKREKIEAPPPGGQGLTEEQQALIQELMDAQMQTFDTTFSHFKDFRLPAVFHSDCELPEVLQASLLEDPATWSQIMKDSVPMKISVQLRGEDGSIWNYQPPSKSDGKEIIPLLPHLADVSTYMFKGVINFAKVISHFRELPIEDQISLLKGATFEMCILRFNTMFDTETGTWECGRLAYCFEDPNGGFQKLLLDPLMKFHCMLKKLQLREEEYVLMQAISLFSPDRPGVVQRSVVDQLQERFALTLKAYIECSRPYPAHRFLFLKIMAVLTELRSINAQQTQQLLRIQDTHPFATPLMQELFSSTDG

`N#C/C=C/C#N`: the figures for the Potency in [1], in test [13] and in [14] were 24.4 µM (active), 20 µM (active) and 50.1 µM (active), respectively. For the same compound, the result in test [2], in [4], in test [5], in test [6], in test [7] and in [9] was inactive. Moreover, the call in test [10] and in test [12] was inactive. Further, in test [3], the caspase-3 activation is -8.24%. Further, the Potency result in test [8], in test [11], in test [15], in test [16] and in [18] was “inactive” each time. Further, the results for the max response in [17] and in [19] were -6.4% and -4.77%, respectively.

For `Nc1ccc([N+](=O)[O-])cc1N`, the Potency in [1] was over 92 µM. In addition, the result in [2], in test [4], in test [5], in [6], in test [7] and in test [9] was inactive. The compound was called inactive in [10] and in test [12]. Further, the caspase-3 activation in [3] is 17.7%. For the same compound, the Potency result in test [8], in [11], in [13], in test [14], in [15] and in test [16] was “inactive” in each case. For the same compound, the Potency result in test [18] was “inactive”. Further, the max response is -9.77% and -2.05% in test [17]; 7.69% and 2.35% in test [20]; -5.6% and -2.56% in test [19].

With `C=CCBr`, the Potency in [1] was over 92 µM. Further, the result in test [2], in test [4], in test [5], in [6], in test [7] and in test [9] was inactive. For the same compound, the call in [10] and in test [12] was inactive. Moreover, the caspase-3 activation in test [3] is -0.133%. Moreover, the Potency result in test [8], in test [11], in test [13], in test [14], in test [15] and in [16] was “inactive” each time. Further, the Potency entry in test [18] was “inactive”. Besides, the max response in test [17] was -4.55%; in [20], -2.53%; in test [19], 1.14%.

Turning to `Brc1cccc(-c2ccccc2)c1`, in test [1], the Potency was over 92 µM. The compound was classed as inactive in test [2], in test [4], in test [5], in test [6], in [7] and in test [9]. Also, the compound was classed as inactive in [10] and in test [12]. Further, the caspase-3 activation in test [3] is 1.47%. The Potency entry in test [8], in test [11], in test [13], in test [14], in test [15] and in test [16] was “inactive” each time. Further, in test [18], the Potency result was “inactive”. Further, the max response in test [17] is -1.43%; in [20] it was 8.7%; in test [19], 2.39%.
